Measurements reported in PubChem BioAssay (NCI).
Compounds without any hit were thinned out: in the full panel of roughly 79,000, 15% have a hit. Cut-off read from the data, not from the text of the source: active = growth inhibition above about 70%; inactive = the rest.

What was measured:
[1] = NCI Yeast Anticancer Drug Screen. Data for the rad50 strain (AID 155);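 note: 0% = growth of vehicle-only cultures of the same strain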; conditions: S. cerevisiae rad50 strain growth inhibition; at 50.0 µM; hits give high values
How it was run: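 Growth of the mutant yeast was measured after compound exposure and referenced to vehicle-treated cultures.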

[2] = NCI Yeast Anticancer Drug Screen. Data for the mec2-1 strain (AID 157); conditions: S. cerevisiae mec2-1 strain, at 50.0 µM, hits give high values
How it was run: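 Mutant yeast (mec2-1) grown with compound; growth inhibition relative to vehicle control reported.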

[3] = NCI Yeast Anticancer Drug Screen. Data for the sgs1 mgt1 strain (AID 161);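 note: 0% = growth of cultures given vehicle only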; conditions: S. cerevisiae sgs1 mgt1 strain, at 50.0 µM, hits give high values
How it was run: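 This yeast growth screen uses a strain with defined DNA-repair lesions; compound-treated growth is compared with vehicle-treated growth.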

[4] = NCI Yeast Anticancer Drug Screen. Data for the cln2 rad14 strain (AID 165);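 note: 0% = growth equal to vehicle treated cultures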; conditions: S. cerevisiae cln2 rad14 strain, at 50.0 µM, hits give high values
How it was run: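 Readout is yeast growth inhibition versus vehicle-treated controls, using a strain with cln2 and rad14 alterations exposed to compound.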

[5] = NCI Yeast Anticancer Drug Screen. Data for the bub3 strain (AID 167); conditions: S. cerevisiae bub3 mutant strain, at 50.0 µM, hits give high values
How it was run: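 Whole-cell yeast assay. The mutant strain was incubated with compounds, and growth inhibition was determined by comparison with vehicle-treated cells.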

[6] = NCI Yeast Anticancer Drug Screen. Data for the mlh1 rad18 strain (AID 175); conditions: S. cerevisiae mlh1 rad18 strain growth inhibition; at 50.0 µM; hits give high values
How it was run: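 Genetically defined yeast (DNA repair-deficient) exposed to compounds; growth inhibition determined relative to vehicle.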

Measured: growth inhibition

Cc1[nH]c2ccc(-c3ccccc3)cc2c1CC(=O)O
inactive: [1] 51.5% | [2] -22.8% | [3] 47.7% | [4] -5.85% | [5] 3.35% | [6] 53.9%

c1ccnnc1
inactive: [1] 15.9% | [2] -29% | [3] 4.8% | [4] -10.2% | [5] -0.4% | [6] 4.25%

CCOC(=Nc1cccc2ccccc12)Nc1cccc2ccccc12
inactive: [1] -5.9% | [2] -6.95% | [3] -8.6% | [4] -25.2% | [5] -15.8% | [6] -6.65%

Nc1cc2c(cc1Br)-c1ccccc1C2Br (stereo unspecified)
inactive: [1] -6.35% | [2] -10.9% | [3] 3.7% | [4] 10.7% | [5] 1.25% | [6] 2.7%

CC(=O)c1c(Cl)cc(Cl)c(Cl)c1Cc1c(Cl)c(Cl)cc(Cl)c1C(C)=O
inactive: [1] 9.5% | [2] 9.8% | [3] 7% | [4] 18.2% | [5] 5.95% | [6] 9.55%

CC(=O)N(C)O
inactive: [1] 21.2% | [2] 17.4% | [3] -4.05% | [4] -5.85% | [5] -19.9% | [6] -0.4%

NCCCCCCCCCCCCN
inactive: [1] -6.15% | [2] -11.8% | [3] -0.3% | [4] -37.2% | [5] -13.5% | [6] 19%

O=S(=O)(O)c1cc2c3ccccc3ccc2c2ccccc12
inactive: [1] 1.75% | [2] -5.35% | [3] 13.8% | [4] -15.5% | [5] -1.35% | [6] 21.8%

CN1CCc2cc3c(cc2C(=O)Cc2ccc4c(c2C1)OCO4)OCO3
inactive: [1] -14.7% | [2] -13.8% | [3] -8.35% | [4] 10.4% | [5] -13.4% | [6] -27.3%

CCOC(=O)C(=O)Cc1cnccn1
inactive: [1] -25.2% | [2] -12.7% | [3] -11.8% | [4] -0.9% | [5] -17.8% | [6] -2.65%

CSC1=NC=C(C#N)C2=NC(c3c(F)cccc3Cl)NN12 (stereo unspecified)
inactive: [1] 30.3% | [2] 7.65% | [3] 35.3% | [4] 26.2% | [5] 24.6% | [6] 26.8%

O=C(O)CN(CC(=O)O)CC(=O)O
inactive: [1] -9.7% | [2] -23.6% | [3] -34.4% | [4] -11.8% | [5] -17.1% | [6] 32.1%

COCCCOC(=O)COc1ccccc1
inactive: [1] -11.3% | [2] -45.5% | [3] -8.65% | [4] -12.8% | [5] 11.9% | [6] -13.5%

CNc1nc2c(C)ccc3nc(N(C)C)nc-3c2n1C
inactive: [1] 0.6% | [2] -22.2% | [3] 4.4% | [4] 16.4% | [5] 20.1% | [6] 14.8%

CCOc1ccc(/C=C2N=C(/C=C/c3ccccc3)OC\2=O)cc1
inactive: [1] 19% | [2] 14.8% | [3] 19.1% | [4] 16.6% | [5] 3.2% | [6] 3.75%

Nc1nc(SCC(=O)c2ccc(F)cc2)sc1C(=O)c1ccc(F)cc1
inactive: [1] -9.75% | [2] 6.9% | [3] 1.4% | [4] 1.3% | [5] -0.9% | [6] 14%

CC1CCCC2(CC[N+](C)(CCC[N+](C)(C)C)CC2)C1 (stereo unspecified)
inactive: [1] -9.5% | [2] -7.95% | [3] -16.2% | [4] 15.1% | [5] -41% | [6] -1.7%

Nc1cc(=O)[nH]c(=S)n1-c1ccccc1
inactive: [1] -7% | [2] 2.5% | [3] -12.2% | [4] -16.1% | [5] -2.5% | [6] -9.65%

C[N+]1(CCc2ccccc2)CCOCC1
inactive: [1] -13.6% | [2] 3.9% | [3] 0.8% | [4] -38% | [5] 1.5% | [6] 2.8%

CCCCCCCCCCCCCCCC[N+]1(C)CCC[N+](C)(CCCCCCCCCCCCCCCC)CC1 (stereo unspecified)
inactive: [1] -5.25% | [2] -21% | [3] -2.65% | [4] -22.6% | [5] -8.4% | [6] -0.1%

COc1cc(C=O)cc(OC)c1
inactive: [1] -19.3% | [2] -49.3% | [3] -20.4% | [4] 12.4% | [5] -51% | [6] -2.25%
